Reference: ChEMBL document CHEMBL4513216, “Probing the Open Global Health Chemical Diversity Library for Multistage-Active Starting Points for Next-Generation Antimalarials” (ACS Infect Dis, 2020)
In all, about 68,000 compounds went through this assay and about 2,700 (4%) showed an effect of 50% or more. The list comes from a sample in which strong results are over-represented; it also holds similar structures and randomly drawn compounds.

What follows are compounds tested on Plasmodium berghei (assay: Screen against P. berghei liver stage (PbLuc), transformed with Luciferase, at 2uM). Settings: tested at 2 uM.
Type: functional, HepG2

For `CNC(=O)CN1CCOCC2(C1)CN(C(=O)C(C)C)CCO2` (stereo not drawn), which INHIBITION is on record?
The INHIBITION was -6.94%.

`COc1ccc(N2CCC(N3CCOC(C(F)(F)F)C3)CC2)cc1` (stereo not drawn) was tested. Which INHIBITION did it give?
The INHIBITION was 10.95%.

With `COc1ccc(OC)c(CN2CCC(c3cc(O)nc(C)n3)C2)c1` (stereo not drawn) as the compound, how does the INHIBITION read?
Its INHIBITION is -111.32%.

`CCCC(C)Sc1nnnn1C1CCOCC1` (stereo not drawn) was tested. Which INHIBITION did it give?
Its INHIBITION is 61.27%.

Which INHIBITION does the source give for `COCCOc1cc(C)ccc1NC(=O)N(C)Cc1cnn(C)c1` here?
The INHIBITION was 64.16%.

How did the INHIBITION turn out when `CN1CCN(C(=O)c2cnsn2)c2ccc(F)cc21` was run?
The INHIBITION was 36.24%.

Which INHIBITION does the source give for `CN(C)CCCNC(=O)c1cc(-c2ccc3c(c2)CCO3)n[nH]1` here?
The INHIBITION was -4.01%.

For `CN(C)c1ccc(CCNC(=O)NCc2ccc(N(C)C)nc2)cc1`, which INHIBITION is on record?
Its INHIBITION is -18.67%.

`COC(=O)c1ccc(CNC(=O)Nc2ccc(=O)n(C)c2)cc1` was tested. Which INHIBITION did it give?
The INHIBITION was -18.09%.

With `N#CCCn1nc(C(F)(F)F)c2c1CCCC2` as the compound, how does the INHIBITION read?
Its INHIBITION is 17.01%.

How did the INHIBITION turn out when `Cc1cc(CN(C)C(=O)C2CC(c3cccc(F)c3)=NO2)no1` (stereo not drawn) was run?
The INHIBITION was -30.08%.

Which INHIBITION does the source give for `CCN(CC)C(=O)CN(C)CCn1nc2ccccn2c1=O` here?
Its INHIBITION is 8.88%.

Which INHIBITION does the source give for `COc1cc(CNC(=O)Nc2nnc(C(C)C)s2)ccc1O` here?
The INHIBITION was -33.43%.

With `CC(C)(C)c1cc(CN2CCOCC(O)C2)n[nH]1` (stereo not drawn) as the compound, how does the INHIBITION read?
Its INHIBITION is -67.78%.

With `CC(NC(=O)Cn1cccn1)c1ccc2c(c1)OCCCO2` (stereo not drawn) as the compound, how does the INHIBITION read?
The INHIBITION was 51.21%.

How did the INHIBITION turn out when `CC1c2ncc(COc3cccnc3)n2CCN1C(=O)C1=CCCCC1` (stereo not drawn) was run?
Its INHIBITION is 52.36%.

Which INHIBITION does the source give for `CCOc1cccc2c1OCC(=O)N(c1ccc3c(c1)OCCO3)C2` here?
The INHIBITION was 67.29%.

With `Fc1cnc(N2CCn3c(CN4CCCC4)nnc3C2)nc1` as the compound, how does the INHIBITION read?
The INHIBITION was -55.08%.

`c1cc(-c2nn3c(CN4CCOCC4)nnc3s2)ccn1` was tested. Which INHIBITION did it give?
Its INHIBITION is 2.88%.

For `Cc1nc(CC(=O)N2CCc3nc(-c4cnccn4)nc(O)c3C2)cs1`, which INHIBITION is on record?
Its INHIBITION is 34.9%.

`Cc1ccc(CN2CCCC23CCN(S(=O)(=O)c2ccccc2)C3)o1` (stereo not drawn) was tested. Which INHIBITION did it give?
The INHIBITION was -30.74%.

Which INHIBITION does the source give for `CC(C)C(=O)NCCNC(=O)C(C)OCC(F)(F)F` (stereo not drawn) here?
Its INHIBITION is 57.76%.

For `Cc1nonc1C1CCCN1C(=O)c1cn2ccsc2n1` (stereo not drawn), which INHIBITION is on record?
Its INHIBITION is -120.95%.

How did the INHIBITION turn out when `CC(=O)c1ccc(-c2cnn(CC(=O)Nc3cc(C)nn3C)c2)nc1` was run?
Its INHIBITION is 36.09%.

Which INHIBITION does the source give for `NS(=O)(=O)c1cnn(CC(=O)Nc2c(Cl)cccc2Cl)c1` here?
Its INHIBITION is 68.04%.

With `CS(=O)(=O)Cc1ccc(NC(=O)c2cccnc2)cc1F` as the compound, how does the INHIBITION read?
The INHIBITION was -35.1%.

With `Cc1ccc(-n2ccnc2)c(C(=O)NCCCN(C)C)c1` as the compound, how does the INHIBITION read?
Its INHIBITION is 20.21%.

How did the INHIBITION turn out when `CCOC(=O)c1ccccc1NC(=O)CN(C)Cc1ccccc1Cl` was run?
The INHIBITION was 16.25%.

Which INHIBITION does the source give for `Cn1cnnc1C1CCCN(C(=O)NCc2cc[nH]n2)C1` (stereo not drawn) here?
Its INHIBITION is 28.65%.

For `CN(Cc1noc2c1CCCC2)C(=O)C1CCOc2ccccc2C1` (stereo not drawn), which INHIBITION is on record?
The INHIBITION was 8.89%.

`CCOc1cccc2c1OCC(=O)N(c1ccc(N(C)C)cc1)C2` was tested. Which INHIBITION did it give?
Its INHIBITION is 43.74%.

How did the INHIBITION turn out when `CCOc1ccc2[nH]c(=O)c(CN3CCN(S(N)(=O)=O)CC3)cc2c1` was run?
The INHIBITION was 43.05%.

For `CN(CC1CCCO1)C1CCN(CCc2ccccn2)CC1` (stereo not drawn), which INHIBITION is on record?
Its INHIBITION is 14.82%.

Which INHIBITION does the source give for `COCCc1noc(CN2CCCCC2Cn2cc(C)cn2)n1` (stereo not drawn) here?
Its INHIBITION is 3.3%.

With `O=C1C[C@@H]2CCN(Cc3ccccc3)C[C@@H]2CCN1c1ccccc1` as the compound, how does the INHIBITION read?
Its INHIBITION is 44.84%.

How did the INHIBITION turn out when `CN(Cc1ccco1)C(=O)NCc1nnc2n1CCC2` was run?
Its INHIBITION is -18.86%.

For `Cc1ccc2c(c1)OC(C)CN2C(=O)c1c[nH]c(C)cc1=O` (stereo not drawn), which INHIBITION is on record?
Its INHIBITION is -33.29%.

For `COCCC(=O)NCC1COc2cc(OC)ccc2C1` (stereo not drawn), which INHIBITION is on record?
Its INHIBITION is -26.75%.

With `c1ccc(CCN2CCN(c3ccc4nncn4n3)CC2)cc1` as the compound, how does the INHIBITION read?
Its INHIBITION is -2.47%.

`COCc1cn(CC2CCN(Cc3nc(C)c[nH]3)CC2)nn1` was tested. Which INHIBITION did it give?
Its INHIBITION is -37.15%.

Which INHIBITION does the source give for `CCOCCC(=O)Nc1cccc(Oc2ccccn2)c1` here?
Its INHIBITION is 3.59%.

How did the INHIBITION turn out when `CCCc1n[nH]c(C2CN(C(=O)CCn3cc(C)cn3)CCO2)n1` (stereo not drawn) was run?
Its INHIBITION is 14.21%.

How did the INHIBITION turn out when `CCS(=O)(=O)N1CCC2(CC1)CN(CC1CCOC1)c1ccccc12` (stereo not drawn) was run?
Its INHIBITION is 17.89%.

With `NC1CCc2nc(-c3cccnc3)nc(Nc3ccc(F)cc3)c2C1` (stereo not drawn) as the compound, how does the INHIBITION read?
Its INHIBITION is -13.75%.

Which INHIBITION does the source give for `Cn1cc(CN2CCOC(c3cccc(-c4cncnc4)n3)C2)cn1` (stereo not drawn) here?
Its INHIBITION is 0.12%.

For `Clc1ccccc1CCN1CCN(c2ccc3nncn3n2)CC1`, which INHIBITION is on record?
The INHIBITION was 50.77%.

With `C=C(C)CN1CCC(c2n[nH]c(C3CC3)n2)CC1` as the compound, how does the INHIBITION read?
Its INHIBITION is 52.98%.

With `Cc1ccc(NC(=O)C2CSCN2C(=O)c2cccnc2)c(C)c1` (stereo not drawn) as the compound, how does the INHIBITION read?
Its INHIBITION is -0.12%.

How did the INHIBITION turn out when `CCNC(=O)[C@@H]1C[C@@H](NC(=O)c2cccn2C)CN1CCCSC` was run?
The INHIBITION was 29.89%.

Which INHIBITION does the source give for `Cn1ccc(CN2CCC(CC(=O)N3CCCC3)CC2)cc1=O` here?
The INHIBITION was 14.5%.

Which INHIBITION does the source give for `c1ccc(-n2nnnc2NCc2ccc3c(c2)OCO3)cc1` here?
The INHIBITION was -26.04%.

Which INHIBITION does the source give for `CCOC(=O)c1c(NC(=O)CN2CCN(C(C)=O)CC2)sc2c1CCC2` here?
Its INHIBITION is 25.47%.

`COc1cccc(S(=O)(=O)Cc2cc(C)on2)c1` was tested. Which INHIBITION did it give?
The INHIBITION was 57.59%.

`CCCc1nc(CN2CCCC2c2cnn(C)c2)cs1` (stereo not drawn) was tested. Which INHIBITION did it give?
The INHIBITION was 58.52%.

Which INHIBITION does the source give for `CN1CCC(N(C)CCC(=O)N2CCC(CCc3ccccc3)CC2)C1` (stereo not drawn) here?
Its INHIBITION is 66.79%.

For `Cc1nc2ccccc2n1CCNCc1cccc(C#N)c1`, which INHIBITION is on record?
Its INHIBITION is -5.59%.

With `CS(=O)(=O)c1cccc(C(=O)NCc2nc3cc(F)ccc3[nH]2)c1` as the compound, how does the INHIBITION read?
Its INHIBITION is 30.57%.

Which INHIBITION does the source give for `CCCN(CC(=O)N(C)C)C(=O)c1ccc(-c2nc(C)cs2)cc1` here?
Its INHIBITION is -0.15%.

`COCc1cc(N(C)Cc2cnccn2)nc(C(C)(C)C)n1` was tested. Which INHIBITION did it give?
The INHIBITION was 10.03%.

With `CSCC(=O)Nc1cccc(Oc2ccccn2)c1` as the compound, how does the INHIBITION read?
The INHIBITION was -7.6%.

For `O=C(Nc1cnccn1)[C@@H]1COC[C@H]2CN(C3CCCC3)C[C@H]21`, which INHIBITION is on record?
Its INHIBITION is -31.17%.

With `O=C(NCCO)c1cc(-c2ccc3c(c2)CCO3)n[nH]1` as the compound, how does the INHIBITION read?
The INHIBITION was 51.31%.

How did the INHIBITION turn out when `CN(C)C(=O)CCC(=O)N1CCC2(CC1)COC2` was run?
The INHIBITION was 15.02%.

For `CCCNc1cc(-c2c[nH]nc2C2CCN(C(=O)C3CCC3)C2)ccn1` (stereo not drawn), which INHIBITION is on record?
The INHIBITION was 87.38%.

`COCCNC(=O)c1cc(C2CC2)nc2onc(C3CCNC3)c12` (stereo not drawn) was tested. Which INHIBITION did it give?
The INHIBITION was 5.75%.

With `c1cc(-c2nnn3c2COC(CNCc2nccs2)C3)ccn1` (stereo not drawn) as the compound, how does the INHIBITION read?
Its INHIBITION is 16.87%.

`CN1C(=O)CC(c2cnn(C)c2)C12CCN(C(=O)c1ccnnc1)CC2` (stereo not drawn) was tested. Which INHIBITION did it give?
The INHIBITION was -26.73%.

For `Fc1ccc(CN2CCC3(CCCN(c4nncs4)C3)C2)cc1` (stereo not drawn), which INHIBITION is on record?
Its INHIBITION is 3%.
